High-throughput results as filed in PubChem BioAssay.
Mdm2 MdmX PPI = inhibitors of human Mdm2-MdmX association, primary screen, cell-based, luminescence, split luciferase, SaOS-2, uHTS | SaOS-2 split-luciferase Mdm2/MdmX complementation | inhibition, % at 8 µM | 330,000 tested, 3% active | Protein Mdm4 (Homo sapiens) + E3 ubiquitin-protein ligase Mdm2 (Homo sapiens), …;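 active = inhibition of at least 50% at 8 µM in the primary screen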
Target sequence (O15151 whole entry, looked up): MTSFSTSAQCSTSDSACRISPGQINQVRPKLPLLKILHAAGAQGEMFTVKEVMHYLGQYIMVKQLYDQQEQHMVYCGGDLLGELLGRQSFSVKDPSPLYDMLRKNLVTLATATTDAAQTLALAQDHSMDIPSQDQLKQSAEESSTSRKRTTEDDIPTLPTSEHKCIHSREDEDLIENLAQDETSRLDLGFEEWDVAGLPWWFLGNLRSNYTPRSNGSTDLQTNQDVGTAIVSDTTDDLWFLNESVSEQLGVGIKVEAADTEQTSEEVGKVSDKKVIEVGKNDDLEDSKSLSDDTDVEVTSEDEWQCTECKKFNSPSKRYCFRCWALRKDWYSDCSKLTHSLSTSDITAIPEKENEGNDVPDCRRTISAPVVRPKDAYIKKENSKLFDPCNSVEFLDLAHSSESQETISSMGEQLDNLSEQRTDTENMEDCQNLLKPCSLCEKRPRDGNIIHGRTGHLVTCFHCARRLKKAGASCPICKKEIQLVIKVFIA
Target sequence (Q00987 whole entry, looked up): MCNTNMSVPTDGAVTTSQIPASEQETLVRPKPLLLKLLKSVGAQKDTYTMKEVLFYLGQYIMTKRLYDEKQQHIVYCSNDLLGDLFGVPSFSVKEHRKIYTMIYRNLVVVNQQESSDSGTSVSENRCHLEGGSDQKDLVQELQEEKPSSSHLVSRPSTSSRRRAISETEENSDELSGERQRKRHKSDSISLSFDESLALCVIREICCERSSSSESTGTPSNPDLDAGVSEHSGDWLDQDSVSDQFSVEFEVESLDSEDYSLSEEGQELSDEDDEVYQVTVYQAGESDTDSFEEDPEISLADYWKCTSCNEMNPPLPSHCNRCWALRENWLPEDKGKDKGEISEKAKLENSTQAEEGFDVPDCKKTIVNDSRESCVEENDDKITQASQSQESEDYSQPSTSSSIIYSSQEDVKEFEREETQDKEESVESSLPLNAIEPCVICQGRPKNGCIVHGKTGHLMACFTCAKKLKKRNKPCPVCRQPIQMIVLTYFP
NR3A LBD binder = binders of NR3A ligand-binding domain, primary screen, biophysical, differential scanning fluorimetry, uHTS | Glutamate receptor ionotropic, NMDA 3A (GRIN3A) ligand-binding domain | NR3A LBD differential scanning fluorimetry, Tm shift; 0% = protein alone, 100% = glycine-bound protein | Tm shift relative to glycine control, % at 25 µM | 340,000 tested, 2.5% active | AID 1259313, 2017;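 active = melting temperature shift of at least 10% of the positive control shift, at one fixed dose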
CSC inhib = cancer stem cell viability inhibitors, primary screen, luminescence. cancer stem cell-like cells viability. 300,000 tested, 1.1% active. inhibition, % at 7.5 µM. AID 2717, 2010; in the data active = inhibition above about 75%; tested in HMLE shEcad cells
Beta cell apopt = inhibitors of cytokine-induced beta cell apoptosis, primary screen, luminescence; INS-1E cytokine-induced death, ATP luminescence, 48 h; percent of positive-control rescue, neutral wells zero; protection from apoptosis, % (test concentration not listed); 300,000 tested, 0.8% active;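 active = Every replicate reaches about 75%, or at least half do and their mean reaches it too, limit read from the data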;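 note: 0% = cytokine-treated negative control wells and 100% = positive control rescue; higher means more ATP so stronger rescue from cytokine killing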
Gli-Sufu block = Gli-Sufu pathway antagonists, primary screen, luciferase luminescence, Sufu-KO-LIGHT cells, uHTS; inhibition, % at 5 µM; 340,000 tested, 0.74% active; Sufu-KO-LIGHT fibroblasts, Gli luciferase reporter luminescence;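 active = inhibition above about 55%, limit read from the data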;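 note: 0% = DMSO-treated cells and 100% = wells with medium but no cells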
MPTP inh = mitochondrial permeability transition pore inhibitors, primary screen, biochemical, isolated mouse mitochondria, absorbance; inhibition, % at 10 µM; 360,000 tested, 1.4% active; Ca2+ swelling absorbance, 30 min;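 active = inhibition of 50% or more, scaled per plate between neutral and stimulator controls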;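 note: 0% = DMSO wells given calcium and 100% = 1 mM EGTA wells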
* marks the source's active call; other numbers are inactive results; nt = no result shown. This is a sample that favours compounds with a hit; in the whole collection about 6.6% have one here.

SMILES | Mdm2 MdmX PPI | NR3A LBD binder | CSC inhib | Beta cell apopt | Gli-Sufu block | MPTP inh
CC(C)c1ccc(-n2c(-c3ccccc3)c[n+]3c2CCc2ccccc2-3)cc1 | nt | -0.6 | nt | nt | 85.3* | 3.2
NC(=O)c1ccc(OCC(=O)N2CCNC2=O)cc1 | 2.5 | -2.6 | -15.1 | 0.4 | 7.7 | -2.0
CC1CCc2c(sc(Nc3nc4c(F)cccc4s3)c2C(N)=O)C1 (stereo unspecified) | 1.6 | 11.8* | 33.9 | -4.3 | 0.8 | 48.6
CC(=O)Nc1cccc(-c2csc(Nc3ccc(C)cn3)n2)c1 | -285.6 | 27.1* | 28.9 | 5.9 | -127.3 | 1.5
C/C(=N\NC(=O)c1cccc(N/N=C(\C)c2cc(O)ccc2O)c1)c1cc(O)ccc1O | 20.2 | 14.0* | 37.1 | 0.6 | 5.1 | 1.0
CSc1ccccc1OCc1cc(C(=O)N2CCc3c(Cl)cccc3C2)no1 | 19.9 | 1.8 | 14.1 | 78.7* | -11.5 | 0.8
Cc1ccc(NC2=NCC(Cc3ccc(Br)cc3)S2)cc1 (stereo unspecified) | 18.7 | -6.3 | 88.9* | 34.1 | 12.4 | -1.1
CCCn1nc(C(=O)Nc2ccc3nc(N4CCOCC4)sc3c2)ccc1=O | 8.8 | 1.0 | nt | nt | 46.5 | 3.8
CCC(c1ccccc1)c1nc(-c2cccnc2)no1 (stereo unspecified) | 10.7 | 12.2* | 8.6 | -2.0 | -3.3 | -0.4
CCOc1ccc(N2C(=O)CC(N(CCc3ccccc3)C(=O)/C=C/C(=O)O)C2=O)cc1 (stereo unspecified) | -0.5 | 0.6 | 4.7 | -7.8 | -6.3 | -1.2
O=C(CSCc1c(Cl)cccc1Cl)Nc1ccccc1-c1ccccc1 | nt | 15.0* | 49.1 | -1.7 | 7.4 | 1.6
O=C(C1CCCN1S(=O)(=O)c1ccc(Cl)c(Cl)c1)N1CCOCC1 (stereo unspecified) | -3.6 | 10.2* | 18.9 | -3.4 | 4.7 | 0.3
COc1ccccc1N1CCN(C(=O)c2noc(C)c2[N+](=O)[O-])CC1 | 8.8 | 0.5 | nt | nt | 48.7 | 0.6
COc1ccc(NS(=O)(=O)c2cc(NC(=O)c3cnc(C)cn3)ccc2N2CCCC2)cc1 | 32.6 | -2.1 | 13.0 | 1.0 | 0.5 | 0.7
CCOC(=O)C(NC(=O)NCc1ccc(OC)cc1)(OCC)C(F)(F)F (stereo unspecified) | -14.2 | -8.1 | -10.5 | 0.1 | -9.5 | 0.9
C/C(=N\Nc1cc(N2CCOCC2)ncn1)c1ccc(O)cc1 | 14.0 | -0.7 | -10.2 | -2.7 | 20.9 | 1.0
COc1ccc(S(=O)(=O)N2CCSC2)cc1C | -0.5 | 1.8 | -0.2 | -4.9 | -5.9 | 0.9
CCCCCC(=O)N/N=C/c1cc(Br)c(O)c(OC)c1 | -12.9 | 3.2 | nt | nt | -0.5 | 0.3
CC(=O)c1c(C)[nH]c(C(=O)COc2cc(C)ccc2C(C)C)c1C | 33.6 | -4.5 | 17.0 | 102.8* | -4.8 | -0.3
CC(C)CCn1c(O)c(N=Nc2ccccn2)c2ccccc21 | -2.2 | 2.7 | 2.1 | 1.0 | 10.4 | 2.9
Cc1cc2oc(=O)cc(CN3CCN(S(=O)(=O)c4cccs4)CC3)c2cc1C | 15.2 | -2.0 | -6.5 | 15.2 | 10.3 | 3.6
COc1ccc(OC)c(NC(=O)c2cc(-c3cc(C)cc(C)c3O)n[nH]2)c1 | 12.8 | 20.0* | nt | nt | 42.8 | 2.8
Cc1ccc(NC(=S)NCCc2c[nH]c3ccccc23)cc1 | -21.1 | 23.1* | 6.7 | -0.9 | 8.6 | 1.1
CCCCNC(=O)Nc1ccccc1C(=O)Nc1ccc(OC)cc1 | -4.5 | 10.7* | -8.0 | 2.9 | -1.8 | -0.4
CCOc1ccc(Br)cc1C(=O)Nc1ccc(C(=O)NCC(C)C)cc1 | -2.7 | 13.3* | nt | 19.9 | 20.6 | -20.3
SMILES | Mdm2 MdmX PPI | NR3A LBD binder | CSC inhib | Beta cell apopt | Gli-Sufu block | MPTP inh
O=C(OCc1ccccc1)/C(=C/c1cccc(Br)c1)NC(=O)c1ccco1 | 8.9 | 2.1 | 5.4 | 0.1 | 2.1 | -1.0
C=CCC[C@@H](Cc1ccc(F)cc1)C(=O)OC[C@H](Cc1c[nH]c2ccccc12)NC(=O)[C@@H](CC=C)CC(=O)N[C@H](CO)Cc1ccccc1 | 43.7 | 14.5* | 4.8 | -1.9 | 5.3 | -0.4
CCCS(=O)(=O)c1ncc(Cl)c(C(=O)Nc2ccc(S(=O)(=O)Nc3ncccn3)cc2)n1 | 7.0 | -0.2 | -0.6 | 1.5 | -5.7 | -0.5
Nc1ccc(O)c(-c2nc3ccccc3s2)c1 | -52.8 | -2.9 | 9.7 | 3.8 | -7.9 | -0.1
COc1cccc(NC(=O)Cc2ccccc2)c1 | -42.9 | 10.3* | 5.4 | 4.8 | -76.2 | 0.2
CCOc1ccc(CCN2C(=S)N([C@@H](CC(C)C)CN3CCCC3CN3C(=S)NC[C@@H]3Cc3ccc(O)cc3)C[C@@H]2Cc2ccccc2)cc1 (stereo partly specified) | nt | 30.5* | nt | nt | 4.1 | -1.4
COc1ccc(S(=O)(=O)NCCc2c[nH]c3ccc(Cl)cc23)cc1 | 16.6 | 35.0* | 10.9 | -3.0 | -10.4 | -0.3
Cc1cccc(CSc2nc(N)c(C#N)c(-c3cccs3)c2C#N)c1 | 30.3 | 13.3* | 4.7 | 13.1 | 10.0 | 36.2
COc1ccc(Cl)cc1NC(=O)C/C(C)=N/NC(=O)c1ccccc1[N+](=O)[O-] | 2.1 | 0.2 | 11.6 | -8.8 | -0.9 | -0.4
CNC(CC(=O)c1ccc([N+](=O)[O-])cc1)C(Cl)(Cl)Cl (stereo unspecified) | nt | -1.3 | 75.9* | 4.0 | -8.5 | 18.9
CCOc1ccc(NC(=O)CC2SC(=O)N(c3ccccc3)C2=O)cc1 (stereo unspecified) | 9.3 | -13.6 | -7.8 | -11.9 | 5.3 | 0.5
CCOc1ccc(-c2c(C(=O)N/N=C/c3ccc(OC(C)C)cc3)nnn2-c2nonc2N)cc1 | -13.6 | 11.0* | 9.3 | -10.7 | 1.4 | 0.0
Cc1c(C(=O)NC(=S)Nc2ccc(NC(=O)c3cccs3)cc2)cccc1[N+](=O)[O-] | 36.2 | 10.7* | 9.7 | 6.4 | 11.6 | -0.4
Cc1ccc(N2CCN(c3ccc(NCc4nc5ccccc5n4C)cc3)CC2)cc1 | 2.4 | 12.6* | -9.0 | 11.7 | 35.8 | 0.7
Cc1cn(CC(=O)NCCCn2ccnc2)c(=O)[nH]c1=O | nt | 1.0 | nt | nt | -0.3 | 0.0
O=S(=O)(O)c1cc(O)c(N=Nc2ccc(O)cc2O)c2ccccc12 | nt | 13.1* | nt | nt | 8.7 | 18.9
Cc1ccc(C(=O)Nc2ccc(C(=O)/C=C/c3cccs3)cc2)cc1 | -29.5 | 14.7* | 21.4 | nt | -37.0 | 9.0
CN1/C(=C\C(=O)COC(=O)CNC(=O)c2ccccc2F)C(C)(C)c2ccccc21 | -20.2 | -1.0 | 7.9 | 5.9 | 1.5 | 0.3
COc1ccccc1NC(=O)COC(=O)c1ccccc1OCC(=O)Nc1ccc(SC(F)F)cc1 | 28.0 | -10.0 | -8.2 | 1.9 | 29.4 | 0.9
O=S(=O)(Cc1ccccc1)N1CCN(c2ncccn2)CC1 | 13.2 | -0.9 | nt | -2.2 | 17.2 | -2.0
